Results reported in paper PMC4552634, “A New Set of Chemical Starting Points with Plasmodium falciparum Transmission-Blocking Potential for Antimalarial Drug Discovery” (PLoS ONE, 2015).
The whole screen tested about 13,000 compounds, of which about 3,200 (25%) showed an effect of 50% or more. The list shows a part of the results.

Tested on: P. falciparum stage V gametocytes
Design: BacTiter-Glo ATP luminescence viability of purified stage V gametocytes in 384-well plates, per cent inhibition versus DMSO
Conditions: 48 h, 5 µM; inhibitor

Row | Structure (SMILES) | % Inhibition [%]
1 | c1ccc(CN2CCC(NCc3ccc(-c4ccc(CNCc5cccnc5)cn4)cc3)CC2)cc1 [TCMDC-141613] | -15.37
2 | CC(C)(C)c1ccc(CN2CCC(NC(=O)c3ccc(-c4cccc(Cl)c4)s3)CC2)cc1 [TCMDC-134352] | -48.88
3 | CCCNC(=O)Nc1cc2cc(-c3cccc(CN4CCCCC4)c3)ccc2n2c(C)nnc12 [TCMDC-136740] | 104.3
4 | FC(F)(F)c1cccc(-c2cc(NCCCn3ccnc3)nc(-c3ccncc3)n2)c1 [TCMDC-125414] | 56.64
5 | CC(C)CCNc1nc(NCCc2ccccc2)c2cc(O)ccc2n1 [TCMDC-138405] | 95.11
6 | O=C(Nc1ccc(-c2ccccc2)cc1)Nc1ccc2c(c1)CCNCC2 [TCMDC-133729] | 60.87
7 | Cc1cccc2[nH]c(-c3ccc(-c4cccc(NC(=O)c5cnccc5C(F)(F)F)c4)cc3)nc12 [TCMDC-137117] | -14.87
8 | CC1(C)CCCC(=Cc2ccc(Br)cc2)C1(O)Cn1ccnc1 (stereo not drawn) [TCMDC-125214] | 19.91
9 | CCOC(=O)C1=C(C)NC2=C(C(=O)CCC2)C1c1cn(Cc2ccc(Cl)cc2Cl)nc1-c1ccccc1 (stereo not drawn) [TCMDC-125393] | -36.58
10 | COc1ccc(-c2ccc(CNC(=O)c3cccc(C#N)c3)c(F)c2)cc1CN1CCCN(C)CC1 [TCMDC-133367] | 3.232
11 | CN(CCCCN)Cc1ccc(-c2ccc(Cl)cc2)cc1 [TCMDC-140123] | 92.64
12 | CCN(CC)CCN(Cc1ccc(-c2ccc(C(F)(F)F)cc2)cc1)C(=O)c1ccc(-c2ccc(C#N)cc2)cc1 [TCMDC-141556] | 55.86
13 | Cc1cc2nc(-c3ccc(/C=C/C(=O)NCCCc4ccccc4)cc3)[nH]c2cc1C [TCMDC-140436] | -5.063
14 | Cc1cc(N2CCCC2)nc(Nc2ccc(NC(=O)COc3ccccc3)cc2)n1 [TCMDC-124969] | -41.99
15 | Oc1ccc2[nH]cc(C3CCN(CCC(c4ccccc4)c4ccccc4)CC3)c2c1 [TCMDC-139017] | -54.72
16 | COc1cccc(C(=O)Nc2sc3c(c2C(N)=O)CCCC3)c1OC [TCMDC-123542] | -31.1
17 | CCN1C(=O)C(CC(=O)Nc2cccc(Cl)c2)N(Cc2ccc(OC)c(OC)c2)C1=S (stereo not drawn) [TCMDC-123795] | 79.41
18 | Cc1cccc2[nH]c(-c3cccc(-c4cccc(NC(=O)CNC(=O)c5ccc(O)cc5)c4)c3)nc12 [TCMDC-136818] | -5.376
19 | CCS(=O)(=O)c1ccc(/C(=N/OC)c2ccc[nH]2)cc1 [TCMDC-139022] | -5.005
20 | N#Cc1cccc(NC(=O)Nc2ccc3c(c2)CN(Cc2c[nH]c4ncccc24)C3)c1 [TCMDC-141757] | 5.913
21 | O=C(Nc1cccnc1)c1cc(-c2cccnc2)nc2ccc(Br)cc12 [TCMDC-125212] | 10.18
22 | O=C(/C=C/c1ccc(Cl)c(Cl)c1)NC1CCN(CCNC(=O)c2cccc(Cl)c2)CC1 [TCMDC-141950] | -32.49
23 | N=c1n(CCN2CCCC2)c2ccccc2n1CC(O)c1ccc(Cl)c(Cl)c1 (stereo not drawn) [TCMDC-124063] | 70.46

Row | Structure (SMILES) | % Inhibition [%]
24 | CCn1ncc(Cl)c1CN(C)S(=O)(=O)c1ccc2ccccc2c1 [TCMDC-124904] | 17.76
25 | CNC(=O)c1cc(S(=O)(=O)N2CCN(c3ccccn3)CC2)c(C)s1 [TCMDC-124846] | 34.83
26 | CC(=O)N(C)c1cccc(C(=O)Nc2ccc(-c3cccc(-c4nc5c(C)cccc5[nH]4)c3)cc2)c1 [TCMDC-137072] | -29.92
27 | CC1CN(c2ccnc3ccc(Sc4ccc(Oc5ccccc5)cc4)cc23)CC(C)N1 (stereo not drawn) [TCMDC-135857] | 94.55
28 | NC(N)=NC(=O)Nc1cc(Br)c(Cl)c(C(F)(F)F)c1 [TCMDC-137513] | -25.86
29 | Oc1ccc(CCNCCCCCCNCCc2ccc(-c3ccccc3)cc2)cc1O [TCMDC-131268] | 113.1
30 | COc1cc(Cc2cnc(N)nc2N)cc(OCCCCC2SC(=O)NC2=O)c1Br (stereo not drawn) [TCMDC-137240] | 11.21
31 | CCCCNC(=O)[C@H](CC1CCCCC1)NC(=O)c1ccc(O)c(-c2ccc(OC)cc2)c1 [TCMDC-140803] | 9.095
32 | CCCCc1cc(NCc2ccncc2)nc(Nc2ccc(C)cc2)n1 [TCMDC-134000] | -5.693
33 | Cc1cccc(CNc2nc(C)cc(N[C@@H](CC(C)C)C(=O)NCc3cccc(F)c3)n2)c1 [TCMDC-134890] | -6.286
34 | Cc1ccc(CN=C(N)NC(=O)c2nc(Cl)c(NCc3ccc(Cl)cc3)nc2N)c(C)c1 [TCMDC-138938] | 26.05
35 | N#Cc1cc([N+](=O)[O-])ccc1-n1nc(-c2cccc(Cl)c2)n(Cc2ccco2)c1=S [TCMDC-134717] | 102.9
36 | Cc1cccc2[nH]c(-c3cccc(-c4ccc(NC(=O)Nc5ccc(Cl)cc5)cc4)c3)nc12 [TCMDC-133177] | 12.12
37 | COc1cccc(Nc2nnc(SCC(=O)NNC(=O)c3ccccn3)s2)c1 [TCMDC-124565] | 57.52
38 | CCc1ccc(CNCC(CCNc2cc(=O)c3ccccc3[nH]2)NCc2cc(Br)cc(Br)c2)o1 (stereo not drawn) [TCMDC-140346] | 67.8
39 | O=C(/C=C/c1ccc(Cl)c(Cl)c1)N1CCC(CN2CCC(c3c[nH]c4ncccc34)CC2)CC1 [TCMDC-139846] | 9.268
40 | O=C(Cc1cn(-c2ccccc2)nc1-c1ccc(Cl)cc1)Nc1nccs1 [TCMDC-124872] | -9.075
41 | CN1CCN(c2cccc(Nc3nccc(NCC(O)c4ccccc4)n3)c2)CC1 (stereo not drawn) [TCMDC-136468] | 11.64
42 | CN1CCN(c2cc(NC(=O)Nc3cccc(Cl)c3Cl)ccc2Cl)CC1 [TCMDC-139114] | -11.69
43 | CC(Cc1ccc(NC(=O)c2ccc(NCCc3ccccc3)cc2)cc1)NCCc1cccc(Cl)c1 (stereo not drawn) [TCMDC-139832] | 47.1
44 | CC(C)CNCc1cccc(-c2cccc(CN(CCN(C)C)C(=O)Nc3ccccc3)c2)c1 [TCMDC-140592] | 108.6
45 | O=C(Nc1ccc(-c2cccc(-c3nc4ccccc4[nH]3)c2)cc1)Nc1ccsc1 [TCMDC-133220] | 7.696
46 | CC(C)Cc1csc(NC(=O)C=Cc2ccco2)c1C(=O)O [TCMDC-125660] | 6.698

Row | Structure (SMILES) | % Inhibition [%]
47 | Cc1[nH]c(C)c(-c2ccc(Oc3ccc(OC(F)(F)F)cc3)cc2)c(=O)c1I [TCMDC-137387] | 20.63
48 | O=C(NCCCCNCC(Cc1cccc(O)c1)c1ccccc1)c1ccc(NC(=O)c2ccc(Cl)cc2)cc1 (stereo not drawn) [TCMDC-138563] | -50.17
49 | CC(=O)N1N=C(c2ccccc2)Sc2c1nc(-c1ccc(Cl)cc1)n2C(C)=O [TCMDC-125193] | 43.76
50 | O=C(CCCc1ccccc1)Nc1cccc(N2CCC(N3CCN(c4ccccc4O)CC3)CC2)c1 [TCMDC-124664] | -59.43
51 | COc1ccc(NC(=O)/C=C/c2ccccc2Cl)cc1OCCN1CCC(Cc2cc3ccccc3[nH]2)CC1 [TCMDC-140920] | -36.18
52 | O=C(NC1CCN(Cc2ccccc2)CC1)c1ccc(-c2nc3cc(Cl)c(F)cc3[nH]2)s1 [TCMDC-140100] | 2.226
53 | O=C(Nc1ccc(Cl)cc1)Nc1ccc(Cn2ncc(N3CCCNCC3)c(Cl)c2=O)cc1 [TCMDC-133331] | -14.26
54 | COc1ccccc1CN1CCC(NC(=O)c2ccc(-c3cccc(Cl)c3)s2)CC1 [TCMDC-134356] | -14.44
55 | COc1ccc(-c2ccc(NC(=O)c3cccc(C#N)c3)cc2)cc1CN1CCC(O)CC1 [TCMDC-132534] | -38.76
56 | CC(=O)N(Cc1ccc(CC(C)NCCc2cccc(Cl)c2)cc1)Cc1ccc(CC(C)NCCc2cccc(Cl)c2)cc1 (stereo not drawn) [TCMDC-139678] | 112.1
57 | O=C(/C=C/c1ccc(Cl)c(Cl)c1)NCCCCCN1CCC(NC(=O)Nc2cc(F)cc(F)c2)CC1 [TCMDC-135715] | -53.24
58 | c1cc(CNCCN2CCNCC2)cc(-c2ccc(-c3nc4ccccc4[nH]3)cc2)c1 [TCMDC-132861] | 85.05
59 | CCn1cnc2c(N3CCCCS3(=O)=O)cc(C(=O)N[C@@H](Cc3ccccc3)[C@H](O)CNC3CCOCC3)cc21 [TCMDC-135662] | 16.67
60 | CCN(CC)CCNC(=O)c1ccc(NC(=O)c2cc(-c3ccncc3)nc3ccccc23)cc1 [TCMDC-124495] | 0.6549
61 | Cn1cc(Br)c(-c2cccc(Nc3ccnc4cc(-c5nccs5)ccc34)c2)n1 [TCMDC-138333] | 50.96
62 | CC(=O)Nc1ccc(C2NC(=O)NC(c3ccccc3)=C2c2nc3ccccc3s2)cc1 (stereo not drawn) [TCMDC-124535] | -96.89
63 | COc1cc(C(F)(F)F)c2cc(CNCCCNc3nc4ccccc4[nH]3)[nH]c2c1 [TCMDC-140014] | 33.56
64 | COc1ccc(CNCc2ccsc2)cc1-c1ccc(S(=O)(=O)NCCN2CCCC2)c(C)c1 [TCMDC-132225] | 105.9
65 | COc1ccc2nccc([C@@H](O)CN3CCC(NCc4nc5c(cc4F)SCC(=O)N5)C(F)C3)c2c1 (stereo partly drawn) [TCMDC-141681] | -15.96
66 | COc1cc2c(cc1COc1ccccc1)CCN1Cc3cc(OC)c(OC)cc3CC21 (stereo not drawn) [TCMDC-141984] | -4.56
67 | COc1ccc(Oc2cnc(N)nc2N)c(C(C)C)c1 [TCMDC-132471] | -12.02
68 | COC(=O)c1cccc(CNCc2cccc(-c3ccc(-c4nc5ccccc5[nH]4)s3)c2)c1.O=C(O)C(F)(F)F [TCMDC-132944] | -0.1401
69 | O=C(/C=C/c1ccc(Cl)cc1Cl)N1CCC(CCN2CCC(c3c[nH]c4ccccc34)CC2)CC1 [TCMDC-139711] | 81.98
